From publication PMC7819943, “Rice protein-binding microarrays: a tool to detect cis-acting elements near promoter regions in rice”
Over roughly 39,000 sequences, “fluorescence intensity (a.u.)” has its median near 4,300; the highest 2% begin near 39,000. This is one part of a sample in which the highest values are shown more often than they occur.

What follows are sequences tested against T1, OsSMF1 (Oryza sativa, UniProt Q6ZLB0 1-436) (assay: protein-binding microarray (RPBM); PBS, 2% BSA, 51.3 ng/ul salmon testes DNA, 50 uM zinc acetate, 200 nM TF, 25 C, 1 h; high values mean tight binding). Conditions: protein: recombinant; tags: N-terminal polyhistidine and DsRed monomer fusion (pET32a); chain copies: 2; label: CyDye5-dUTP incorporated in the synthesized complementary strand; 3' TTTTT single-stranded linker to array surface; dsDNA, one strand shown.
T1 sequence: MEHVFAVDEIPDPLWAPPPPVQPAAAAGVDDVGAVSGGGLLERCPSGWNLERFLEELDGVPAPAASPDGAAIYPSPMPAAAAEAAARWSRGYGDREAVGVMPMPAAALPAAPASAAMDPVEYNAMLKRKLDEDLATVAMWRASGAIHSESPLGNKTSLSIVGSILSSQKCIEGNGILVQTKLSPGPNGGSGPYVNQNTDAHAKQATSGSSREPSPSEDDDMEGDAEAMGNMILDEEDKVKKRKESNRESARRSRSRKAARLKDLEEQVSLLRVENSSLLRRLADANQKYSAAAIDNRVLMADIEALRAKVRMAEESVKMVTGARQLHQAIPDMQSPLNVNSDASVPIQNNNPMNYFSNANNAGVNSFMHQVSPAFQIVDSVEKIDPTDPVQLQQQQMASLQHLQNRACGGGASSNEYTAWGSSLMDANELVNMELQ
Summary of the method: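 Transcription factors were each fused at the N-terminus to a polyhistidine tag plus DsRed and expressed in E. coli BL21-CodonPlus before Ni–NTA purification. Binding to a double-stranded custom Agilent array was carried out with 200 nM protein at 25 °C for 1 h in PBS, 2% BSA, salmon testes DNA and 50 µM zinc acetate. The binding signal is per-feature fluorescence intensity, in arbitrary units, on an Axon 4000B scanner.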

Sequence	binding signal
CGAACATAAGTTAGTGACGCATGCCTCAAAATGAAAAGGACGGAGTCACCTAGTGCAG	41400 fluorescence intensity (a.u.)
TAGGTCTTCGTCCCACGTGGCATTGACGTGGCGCTTACGCCGGAGTCACCTAGTGCAG	30000 fluorescence intensity (a.u.)
TTGGATGACACAACAACATGTAAGGTTAGAAACGATATGTCGGAGTCACCTAGTGCAG	3990 fluorescence intensity (a.u.)
CGCCGTCGACACGTGGGGCCCCTCCTCCCGCCGCCGCCGCCGGAGTCACCTAGTGCAG	9020 fluorescence intensity (a.u.)
ATGAACATATTTCAATCGTTCAGTACCTTCAAGCCACAGGCGGAGTCACCTAGTGCAG	39800 fluorescence intensity (a.u.)
TCATACTGCCATCATACCATCCTACAATAGACAAATTTAACGGAGTCACCTAGTGCAG	54300 fluorescence intensity (a.u.)
AAACGTAATCTAATAACAAAACAAATTACAGAACTGTAAACGGAGTCACCTAGTGCAG	11100 fluorescence intensity (a.u.)
TATCCAAAATTTCATCCAACTCTTGTGGGAGAAACGGACACGGAGTCACCTAGTGCAG	39500 fluorescence intensity (a.u.)
CCACCATGGATCCGACGTGGCACAACCACATTGGTCCCTCCGGAGTCACCTAGTGCAG	17700 fluorescence intensity (a.u.)
GCACATCGCGCTCGCCGAAGCAGAACCACGCGGCCACCGGCGGAGTCACCTAGTGCAG	3240 fluorescence intensity (a.u.)
CCGCGGCCACCTGGCCTACCTCGCCTCTCCCGTGGGCCCCCGGAGTCACCTAGTGCAG	3240 fluorescence intensity (a.u.)
GCTTTGGGCTATAATTGGGCCATTTGTCGTCAGCTCTTGGCGGAGTCACCTAGTGCAG	3230 fluorescence intensity (a.u.)
TTTCGGGATCCGACACGGGCTGAATCCGGCCCATCCAAACCGGAGTCACCTAGTGCAG	37800 fluorescence intensity (a.u.)
CGTCGATGGCGTGCGTGAGAGCCTCCACGCCTTGCTGCCGCGGAGTCACCTAGTGCAG	4660 fluorescence intensity (a.u.)
CAAAAGTTTTGACGTGTCACATCGGATATACGGACACACACGGAGTCACCTAGTGCAG	10800 fluorescence intensity (a.u.)
GTAGCTGTTAAGTTCCATCTCGTCAGCAGCTGCCTGCAGACGGAGTCACCTAGTGCAG	3210 fluorescence intensity (a.u.)
ACCTCCCACACCTGTGTCGATCCAGGCAGGCCGAGCGCGACGGAGTCACCTAGTGCAG	43400 fluorescence intensity (a.u.)
ATGCTATATAAATGCCACGTTGTGCGAAGACCAAGTCAACCGGAGTCACCTAGTGCAG	3510 fluorescence intensity (a.u.)
GTTGGAACAATTAATGTGCTGCAGGCAATAACAATCCAGTCGGAGTCACCTAGTGCAG	48700 fluorescence intensity (a.u.)
TCCCGCAGGAGTTCCACCCACGTGTCATAAACCATTACAGCGGAGTCACCTAGTGCAG	12800 fluorescence intensity (a.u.)
AAAGGACGGACAGTTTCCTGCGCAAATTCCACGTTCCACCCGGAGTCACCTAGTGCAG	3460 fluorescence intensity (a.u.)

Sequence	binding signal
TAAATTTTAATTTTCTGATTGGTATGCCACGTTAGTGAAACGGAGTCACCTAGTGCAG	3420 fluorescence intensity (a.u.)
CCGTCTCCACGCACTCGAACGTCACCGACGACCCCGGCAGCGGAGTCACCTAGTGCAG	5490 fluorescence intensity (a.u.)
TTTGCATGCTTCATTACCACCTTCATCCACGTTGAAAGTACGGAGTCACCTAGTGCAG	4160 fluorescence intensity (a.u.)
CAAACAAGGACCGTAGACACTCTAACCAACCCCAATAACACGGAGTCACCTAGTGCAG	31300 fluorescence intensity (a.u.)
CCCACGTGAGTAAGCTCCTCCCTGCTGGTTTGATTCCCTTCGGAGTCACCTAGTGCAG	4650 fluorescence intensity (a.u.)
GTGTAAAAGTTTTGACGTGTCACATCGGATATACGGACACCGGAGTCACCTAGTGCAG	15300 fluorescence intensity (a.u.)
CCACCACGCTTTCCCCGCGCGATGACTCCGCCGCCGCGCCCGGAGTCACCTAGTGCAG	5400 fluorescence intensity (a.u.)
AGTGTCAGTACACACACTAGCTTCTCTCACCGGCTCTCCGCGGAGTCACCTAGTGCAG	3210 fluorescence intensity (a.u.)
TCTCTCTCATCCTTCCAATCGATCTCCTCGACCTGCTATGCGGAGTCACCTAGTGCAG	3440 fluorescence intensity (a.u.)
TGAGAGGTCTACATCATTACATGTCAAGACAAGACTACCACGGAGTCACCTAGTGCAG	4540 fluorescence intensity (a.u.)
TGTTCTAACAATAGCATTTCTTGCATTTAACTATGTTCCTCGGAGTCACCTAGTGCAG	52900 fluorescence intensity (a.u.)
ACATAATTGTATTATGCAGAACCAAAGCAGGCCACGTGAGCGGAGTCACCTAGTGCAG	5470 fluorescence intensity (a.u.)
ATAAAATTTTATGATATATAGATAATAATTTTACTTGCAACGGAGTCACCTAGTGCAG	4550 fluorescence intensity (a.u.)
TCTTCCCGCTCGCCACGTCAGCGCCATGTGAGCAAAACTACGGAGTCACCTAGTGCAG	15500 fluorescence intensity (a.u.)
CACCCTTAAATCATATATGTGGTTTTAATATTTGGGGATGCGGAGTCACCTAGTGCAG	33200 fluorescence intensity (a.u.)
TTGAACCAACACTATATCATACACCTAGTCACCTACTCCTCGGAGTCACCTAGTGCAG	4770 fluorescence intensity (a.u.)
CACTCCTCTGCTGCTCGTCGTCAATGCCATCCTCATCATGCGGAGTCACCTAGTGCAG	3330 fluorescence intensity (a.u.)
ACAGGAATATCTCTTCGAGGGATTAAAATTCACTCCCACTCGGAGTCACCTAGTGCAG	50800 fluorescence intensity (a.u.)
CTTGGCCGTGGCCGCTGACATGGCATCACCTCATCCGCAACGGAGTCACCTAGTGCAG	4320 fluorescence intensity (a.u.)
TCCAGGGAGCCGCGGTGGCATATGTTGCTGACATGTTTTCCGGAGTCACCTAGTGCAG	5340 fluorescence intensity (a.u.)
CGTGAGCGGGTGGTGGTGGTGATGGCGTTCGCGGTGGCGACGGAGTCACCTAGTGCAG	3520 fluorescence intensity (a.u.)
